Data on 27 molecules can be found in PubChem BioAssay AID1259418 (Broad Institute, 2018).

SMILES strings stand for the structures. Out of some 3,400 compounds screened, about 840 (25%) were called active. Not shown: some 11% with an inconclusive outcome. A selection follows. Results with a measured potency or affinity are listed apart. Values without a mark were called inactive.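 Rule for the calls: active = fitted half-maximal concentration of signal decrease at or below twice the sample's top tested concentration; inconclusive = flat curve between -70 and -30 percent, or poor fit; inactive = flat within 30 percent, signal rise, or potency above limit.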

The assay is described as follows: T. gondii growth inhibition with IFN-gamma, dose response, cell-based, ME49Luc, HeLa, luciferase, 72 h (AID 1259418). The following applies: T. gondii ME49Luc in IFN-y HeLa, hits give low values, -100% = high-dose IFN-γ control wells; at 19.5 µM unless noted.
Take `COc1cc(OC)c(NC(=O)Nc2ccc(-c3nc(-c4ccccc4)co3)cc2)cc1Cl`: the max activity is 24.2%. With `CCOC(=O)CSc1nc(NCCc2ccc(OC)c(OC)c2)c2ccccc2n1`, the max activity is 24.2% [at 0.68 µM]. As to `Cc1ccc(-c2nc(CN3CCN(C(=O)Nc4ccccc4C(F)(F)F)CC3)c(C)o2)cc1`, the max activity is 15.9% [at 0.16 µM].

Regarding `O=C(Nc1ccc(-c2nc(-c3ccccc3)co2)cc1)c1ccc2c(c1)OCO2`, the max activity is 22.1% [at 0.35 µM]. Regarding `COc1ccc(OC)c(NC(=O)Nc2ccc(-c3nc(-c4ccc(C)cc4C)co3)cc2)c1`, the max activity was 12.1% [at 0.35 µM]. Regarding `COc1cccc(-c2nc3c(s2)CN(C(=O)Nc2ccc(Br)cc2)CC3)c1`, the max activity is 6.77%. The result for `Cc1ccc(-c2nc(Cn3nnc(-c4nc(-c5ccc(OCC(C)C)cc5)no4)c3C)c(C)o2)cc1` reads 21.2% [at 0.16 µM]; that for `CCOC(=O)C1CCN(S(=O)(=O)c2cc(-c3nc(C(C)(C)C)cs3)cs2)CC1`, 7.71% [at 0.68 µM]; that for `CN1C(=O)CCc2cc(NC(=O)c3ccsc3)ccc21`, 74.1% [at 10 µM]. On to `CN1C(=O)CCc2cc(NC(=O)c3ccncc3)ccc21`, for which the max activity was -16.2% [at 2.6 µM]. Turning to `Cc1ccc(-c2coc(-c3ccc(NC(=O)c4ccc(Br)o4)cc3)n2)cc1`, the max activity is 38% [at 2.6 µM]. The result for `O=C(Nc1ccc(-c2nc(-c3ccccc3)co2)cc1)Nc1cccc(F)c1` reads 13.5%. Turning to `Cc1nc(-c2ccc(F)cc2)sc1-c1ccc(SCCN2CCCCCC2)nn1`, the max activity is 9.96%.

Turning to `COc1ccc(-c2ccc(OCCNC(=O)c3sc(-c4ccccc4)nc3C)nn2)cc1`, the max activity was 13.2% [at 0.16 µM]. The result for `COc1ccc(CC(=O)Nc2ccc(-c3nc(-c4ccc(C)cc4)co3)cc2)cc1` reads 16.4% [at 0.35 µM]; that for `O[C@H](CNC[C@@H](O)[C@H]1CCc2cc(F)ccc2O1)[C@@H]1CCc2cc(F)ccc2O1`, -7.92% [at 0.3 µM]; that for `CNc1ncc(CN(C)C(=O)c2csc(C)n2)cn1`, 20.8%. Take `Cc1ccc2c(c1)cc(S(=O)(=O)c1ccccc1)c(=O)n2CC(=O)NCc1ccccc1Cl`: the max activity was 7.82% [at 0.68 µM]. Take `O=C(NCCc1csc(-c2ccccc2)n1)[C@H]1CSCN1C(=O)Cc1cccs1`: the max activity is 12.6%. With `Cc1ccc(C)c(-c2coc(-c3ccc(NC(=O)c4ccccc4)cc3)n2)c1`, the max activity is 11.8% [at 2.6 µM]. `COc1ccccc1NC(=O)Nc1ccc(-c2nc(-c3cc(C)ccc3C)co2)cc1`: the max activity was 9.93% [at 0.16 µM]. `COc1cc(C(=O)Nc2ccc(-c3nc(-c4ccc(C)cc4C)co3)cc2)cc(OC)c1OC`: the max activity was 27.4% [at 5 µM].

`COc1ccc(C(=O)Nc2ccc(-c3nc(-c4cc(C)ccc4C)co3)cc2)cc1OC`: the max activity was 9.52% [at 0.35 µM]. The result for `COc1ccc(C(=O)Nc2ccc(-c3nc(-c4ccc(C)cc4C)co3)cc2)cc1OC` reads 45%; that for `Cc1ccc(-c2coc(-c3ccc(NC(=O)Nc4ccc(F)cc4F)cc3)n2)cc1`, 92.1%. With `COc1ccc(C)cc1NC(=O)Nc1ccc(-c2nc(-c3ccc(C)cc3C)co2)cc1` the figure was 20.4%. Take `O=C(Nc1ccc(-c2nc(-c3ccccc3)co2)cc1)Nc1cc(F)ccc1F`: the max activity is 10.9% [at 2.6 µM].
